Assay results: PubChem BioAssay (NCATS)
Results filed as inconclusive are left out. The source made the active and inactive calls. Calls come from the whole dose curve; as a rule, active = well fitted curve in the direction sought with a large enough effect; inconclusive = small, poorly fitted or top-dose-only effect, or another doubt; inactive = no such curve, though single readings can be large; an effect the other way counts as inactive or inconclusive.

system: not listed separately; test: qHTS to identify inhibitors of the type 1 interferon - major histocompatibility complex class I in skeletal muscle: primary screen against the NCATS Pharmaceutical Collection (AID 1347407); conditions: human skeletal muscle cells, IFN-b-induced MHC-I HiBiT luminescence, 24 h; series mostly up to 45.9 µM; activity change, negative = inhibition: at the top concentration;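 note: luminescence of HiBiT knocked into endogenous HLA-B as interferon-induced MHC class I level; % is set by controls: 0 for no effect and ±100 for the full control effect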
In short: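 Cells were seeded with 4 ng/ml IFN-beta, incubated 1 h, then dosed with compounds over eight 1:5 steps up to 46 uM final. After 24 h at 37 C, HiBiT lytic reagent was added and luminescence read after 10 min lysis in the dark.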

Compound | activity change, negative = inhibition
N[C@@H](Cc1ccc(N(CCCl)CCCl)cc1)C(=O)O | 0.0539% (inactive)
N[C@@H]1C[C@H]1c1ccccc1 | -8.69% (inactive)
CCN(C(C)=O)c1cccc(-c2ccnc3c(C#N)cnn23)c1 | 1.75% (inactive)
O=P1(NCCCl)OCCCN1CCCl (stereo not drawn) | -10.1% (inactive)
O=[N+]([O-])c1cc([As](=O)(O)O)ccc1O | -1.47% (inactive)
CCOP(=S)(OCC)Oc1cc(C)nc(C(C)C)n1 | -0.217% (inactive)
OCCOc1ccccc1 | -2.93% (inactive)
C=C1C[C@@H]2[C@H](CC[C@]3(C)C(=O)CC[C@@H]23)[C@@]2(C)C=CC(=O)C=C12 | -14% (inactive)
C[C@]12CCC(=O)C(O)=C1CC[C@@H]1[C@@H]2CC[C@]2(C)C(=O)CC[C@@H]12 | 4.61% (inactive)
C[C@]12CC[C@H]3[C@@H](CCC4=CC(=O)CC[C@@H]43)[C@@H]1CC[C@@H]2OC(=O)CCc1ccccc1 | -21.8% (inactive)
Cc1ccc2c(c1)C1CN(C)CCC1N2 (stereo not drawn) | -3.06% [at 19 µM] (inactive)
CN1CCN(C(=O)O[C@H]2c3nccnc3C(=O)N2c2ccc(Cl)cn2)CC1 | 0.176% (inactive)
NP(N)(=O)NC(=O)c1ccc(F)cc1 | -2.58% (inactive)
O=c1oc2ccccc2c(O)c1C(CC(O)c1ccc(-c2ccc(Br)cc2)cc1)c1ccccc1 (stereo not drawn) | -22.1% (inactive)
C=CCN1CC[C@]23c4c5ccc(O)c4O[C@H]2C(=O)CC[C@@]3(O)[C@H]1C5 | -2.12% (inactive)
N[C@@H](Cc1ccc(Oc2cc(I)c(O)c(I)c2)c(I)c1)C(=O)O | -1.61% (inactive)
CCOC(=O)C1(c2ccccc2)CCN(CCC(C#N)(c2ccccc2)c2ccccc2)CC1 | -29.8% (inactive)

Compound | activity change, negative = inhibition
CC(C)CC(N(C)C)C1(c2ccc(Cl)cc2)CCC1 (stereo not drawn) | 9.93% (inactive)
COc1ccc(Cc2nccc3cc(OC)c(OC)cc23)cc1OC | -2.99% (inactive)
CCC(C(N)=O)N1CCCC1=O (stereo not drawn) | 0.937% (inactive)
FC(F)(F)c1cccc(C2=CCN(CCc3ccc4ccccc4c3)CC2)c1 | -0.004% (inactive)
Cn1cc(C2=C(c3cn(C4CCN(Cc5ccccn5)CC4)c4ccccc34)C(=O)NC2=O)c2ccccc21 | -11.4% (inactive)
O=C(O)c1ccc2[nH]cc(CCCCN3CC=C(c4ccccc4)CC3)c2c1 | 8.94% (inactive)
CC(C)(N)Cc1ccc(Cl)cc1 | -4.73% (inactive)
Clc1ccc(CCC(Cn2ccnc2)Sc2c(Cl)cccc2Cl)cc1 (stereo not drawn) | -4% (inactive)
COc1ccc2c(c1OC)CN1CCc3cc4c(cc3C1C2)OCO4 (stereo not drawn) | -10.2% (inactive)
CC1NCCOC1c1ccccc1 (stereo not drawn) | 4.66% (inactive)
CC[N+](CC)(CC)CC | 7.71% (inactive)
Oc1cc(Cl)ccc1Oc1ccc(Cl)cc1Cl | -13.3% (inactive)
Clc1cccc(N2CCNCC2)c1 | -2.32% (inactive)
CCN(CC)CCOC(=O)C(O)(c1ccccc1)c1ccccc1 | 3.6% (inactive)
C=C1CC[C@@]2(O)[C@H]3Cc4ccc(O)c5c4[C@@]2(CCN3CC2CC2)[C@H]1O5 | 1.42% (inactive)
Oc1ccc(Cl)cc1Cc1ccccc1 | -16.2% (inactive)
CC[N+]1(C)CCCC(OC(=O)C(O)(c2ccccc2)c2ccccc2)C1 (stereo not drawn) | -19.5% (inactive)

system: not listed separately; test: qHTS to identify inhibitors of the type 1 interferon - major histocompatibility complex class I in skeletal muscle: primary screen against the NCATS Mechanism Interrogation Plate v5.0 (MIPE) Libary (AID 1347411); conditions: iHSKM cells + IFN-b, HiBiT-tagged MHC-I luminescence, 24 h; series mostly up to 45.8 µM; activity change, negative = inhibition: at the top concentration;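 note: plate controls were vehicle for no effect and reference inhibitor for full effect; nearly all actives have a fitted effect of over 65% in size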
In short: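 HLA-B HiBit myoblasts, dexamethasone-free medium + 4 ng/ml IFN-b, 24 h compound, 11-pt 1:3 from 46 uM final. Readout: Nano-Glo HiBiT lytic luminescence after 10 min lysis, RT.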

Compound | activity change, negative = inhibition
N[C@@H](Cc1ccc(N(CCCl)CCCl)cc1)C(=O)O | -37.5% (inactive)
N[C@@H]1C[C@H]1c1ccccc1 | 1.11% (inactive)
O=P1(NCCCl)OCCCN1CCCl (stereo not drawn) | -0.553% (inactive)
C[C@]12CCC(=O)C(O)=C1CC[C@@H]1[C@@H]2CC[C@]2(C)C(=O)CC[C@@H]12 | -11.5% [at 91.7 µM] (inactive)
Cn1cc(C2=C(c3cn(C4CCN(Cc5ccccn5)CC4)c4ccccc34)C(=O)NC2=O)c2ccccc21 | -16% (inactive)

target: Protein phosphatase 1D (Homo sapiens) (UniProt O15297); test: RapidFire Mass Spectrometry qHTS Assay for Modulators of WT P53-Induced Phosphatase 1 (WIP1) (AID 1347424); conditions: WIP1 dephosphorylation of phosphopeptide, RapidFire MS; series mostly up to 63 µM; activity change, negative = inhibition: at the top concentration;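 note: amount of dephosphorylated VEPPL-S-QETFS peptide product formed by WIP1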; note: potency is the fitted concentration of half-maximal effect;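 for activity change, negative = inhibition: plate controls were DMSO wells for no effect and GSK830371 inhibitor control at 10 µM for full effect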
In short: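 Mass-spectrometric measurement of dephosphorylated peptide after a 5 min room-temperature reaction of 10 nM WIP1 with 2 uM phosphopeptide, following 1 h compound preincubation in 30 mM MgCl2 buffer.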

Chain of Protein phosphatase 1D (Homo sapiens) (O15297 whole entry, looked up): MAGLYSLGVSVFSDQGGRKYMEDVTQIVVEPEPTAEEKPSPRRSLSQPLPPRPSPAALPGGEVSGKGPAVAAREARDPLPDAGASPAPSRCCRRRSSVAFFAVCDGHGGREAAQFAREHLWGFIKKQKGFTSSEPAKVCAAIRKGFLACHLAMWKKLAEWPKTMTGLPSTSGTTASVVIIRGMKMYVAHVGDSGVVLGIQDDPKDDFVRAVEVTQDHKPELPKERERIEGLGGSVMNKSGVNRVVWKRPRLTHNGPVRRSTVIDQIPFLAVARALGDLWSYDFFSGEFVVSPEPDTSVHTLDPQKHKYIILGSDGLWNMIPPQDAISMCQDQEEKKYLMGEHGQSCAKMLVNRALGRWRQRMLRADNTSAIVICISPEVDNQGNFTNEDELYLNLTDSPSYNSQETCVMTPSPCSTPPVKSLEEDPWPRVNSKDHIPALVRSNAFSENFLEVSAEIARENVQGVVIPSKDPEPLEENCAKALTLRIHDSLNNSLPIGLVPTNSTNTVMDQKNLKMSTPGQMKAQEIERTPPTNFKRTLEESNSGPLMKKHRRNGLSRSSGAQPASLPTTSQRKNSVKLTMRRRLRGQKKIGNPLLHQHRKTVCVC

Compound | activity change, negative = inhibition | Potency
N[C@@H](Cc1ccc(N(CCCl)CCCl)cc1)C(=O)O | 1.94% (inactive) | –
N[C@@H]1C[C@H]1c1ccccc1 | 6.43% (inactive) | –
CCN(C(C)=O)c1cccc(-c2ccnc3c(C#N)cnn23)c1 | -13.7% (inactive) | –
O=P1(NCCCl)OCCCN1CCCl (stereo not drawn) | -0.91% (inactive) | –
O=[N+]([O-])c1cc([As](=O)(O)O)ccc1O | -4.6% (inactive) | –
CCOP(=S)(OCC)Oc1cc(C)nc(C(C)C)n1 | 7.54% (inactive) | –
OCCOc1ccccc1 | 16.4% (inactive) | –
C=C1C[C@@H]2[C@H](CC[C@]3(C)C(=O)CC[C@@H]23)[C@@]2(C)C=CC(=O)C=C12 | -0.2% (inactive) | –
C[C@]12CCC(=O)C(O)=C1CC[C@@H]1[C@@H]2CC[C@]2(C)C(=O)CC[C@@H]12 | 9.37% (inactive) | –
C[C@]12CC[C@H]3[C@@H](CCC4=CC(=O)CC[C@@H]43)[C@@H]1CC[C@@H]2OC(=O)CCc1ccccc1 | 21.6% (inactive) | –
Cc1ccc2c(c1)C1CN(C)CCC1N2 (stereo not drawn) | -5.78% [at 26.6 µM] (inactive) | –
CN1CCN(C(=O)O[C@H]2c3nccnc3C(=O)N2c2ccc(Cl)cn2)CC1 | -7.95% (inactive) | –
NP(N)(=O)NC(=O)c1ccc(F)cc1 | 1.17% (inactive) | –
O=c1oc2ccccc2c(O)c1C(CC(O)c1ccc(-c2ccc(Br)cc2)cc1)c1ccccc1 (stereo not drawn) | – | 8.91 µM (active)
C=CCN1CC[C@]23c4c5ccc(O)c4O[C@H]2C(=O)CC[C@@]3(O)[C@H]1C5 | -1.97% (inactive) | –
N[C@@H](Cc1ccc(Oc2cc(I)c(O)c(I)c2)c(I)c1)C(=O)O | – | 12.6 µM (active)
CCOC(=O)C1(c2ccccc2)CCN(CCC(C#N)(c2ccccc2)c2ccccc2)CC1 | 37.4% (inactive) | –

Compound | activity change, negative = inhibition | Potency
CC(C)CC(N(C)C)C1(c2ccc(Cl)cc2)CCC1 (stereo not drawn) | -4.8% (inactive) | –
COc1ccc(Cc2nccc3cc(OC)c(OC)cc23)cc1OC | -15.2% (inactive) | –
CCC(C(N)=O)N1CCCC1=O (stereo not drawn) | -6.45% (inactive) | –
FC(F)(F)c1cccc(C2=CCN(CCc3ccc4ccccc4c3)CC2)c1 | 20.2% (inactive) | –
Cn1cc(C2=C(c3cn(C4CCN(Cc5ccccn5)CC4)c4ccccc34)C(=O)NC2=O)c2ccccc21 | -5.3% (inactive) | –
O=C(O)c1ccc2[nH]cc(CCCCN3CC=C(c4ccccc4)CC3)c2c1 | -17.3% (inactive) | –
CC(C)(N)Cc1ccc(Cl)cc1 | -12.9% (inactive) | –
Clc1ccc(CCC(Cn2ccnc2)Sc2c(Cl)cccc2Cl)cc1 (stereo not drawn) | 54.3% (inactive) | –
COc1ccc2c(c1OC)CN1CCc3cc4c(cc3C1C2)OCO4 (stereo not drawn) | 9.93% (inactive) | –
CC1NCCOC1c1ccccc1 (stereo not drawn) | 6.79% (inactive) | –
CC[N+](CC)(CC)CC | 7.44% (inactive) | –
Oc1cc(Cl)ccc1Oc1ccc(Cl)cc1Cl | -0.533% (inactive) | –
Clc1cccc(N2CCNCC2)c1 | -4.79% (inactive) | –
CCN(CC)CCOC(=O)C(O)(c1ccccc1)c1ccccc1 | -1.11% (inactive) | –
C=C1CC[C@@]2(O)[C@H]3Cc4ccc(O)c5c4[C@@]2(CCN3CC2CC2)[C@H]1O5 | -3.78% (inactive) | –
Oc1ccc(Cl)cc1Cc1ccccc1 | -29.3% (inactive) | –
CC[N+]1(C)CCCC(OC(=O)C(O)(c2ccccc2)c2ccccc2)C1 (stereo not drawn) | 2.73% (inactive) | –
